Measured values reported in PubChem BioAssay AID720611 (Broad Institute, 2013).
Measured potencies and affinities stand elsewhere. The source made the active and inactive calls.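 The calls were made as follows: active = viability loss with half-effect dose no higher than twice the top dose, at all three exposure times; inconclusive = exposure times disagree or give unclear fits; inactive = inactive at every exposure time.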

Assay: cytotoxicity in SNB-19 cells – cell-based, CellTiter-Glo ATP luminescence, 8-48 h, dry powder, mechanism study for HRAS target identification, late-stage follow-up (AID 720611)

Row | Compound | outcome
1 | CCC(=O)N(c1ccc(OC)c(Cl)c1)C(C(=O)NCCc1ccccc1)c1cccs1 (configuration not stated) | inactive
2 | Cc1onc(C(=O)N2CCN(C(c3ccncc3)c3ccncc3)CC2)c1[N+](=O)[O-] | inactive
